This is part of a sample that, as a whole, favours compounds with a hit. Of some 83,000 tested, about 20% had one in any assay.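 Treatment: one concentration, 48 hours, 96-well format. Scoring: percent growth, with anything below 10 considered active.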 Activity calls are given as the source filed them.
What was measured:
Experiment in all cases: NCI-60 one-dose screen, 48 h (100 = growth as untreated, 0 = no growth, -100 = all killed)
Details in all cases: 10 µM unless noted
[1] = tested on: HCT-15 colon
[2] = tested on: HT29 colon
[3] = tested on: SNB-75 CNS
[4] = tested on: SNB-19 CNS
[5] = tested on: U251 CNS
[6] = tested on: PC-3 prostate
[7] = tested on: SK-MEL-5 melanoma
[8] = tested on: UACC-62 melanoma
[9] = tested on: LOX IMVI melanoma
[10] = tested on: SK-MEL-28 melanoma
[11] = tested on: SK-MEL-2 melanoma
[12] = tested on: EKVX NSCLC
[13] = tested on: SN12C renal
[14] = tested on: UO-31 renal
[15] = tested on: TK-10 renal
[16] = tested on: ACHN renal
[17] = tested on: CAKI-1 renal
[18] = tested on: A498 renal
[19] = tested on: CCRF-CEM leukemia
[20] = tested on: MOLT-4 leukemia

Measured: growth

Cc1ccc2c(c1)C(C)Cc1c(N(C)C)ncnc1N2C (stereo not drawn)
inactive: [1] 20.6% | [3] 14% | [4] 43.8% | [5] 21.3% | [6] 32.8% | [7] 15% | [8] 33% | [9] 37.7% | [10] 56.6% | [11] 30% | [12] 27.2% | [13] 44.9% | [14] 59.1% | [15] 14.1% | [16] 53.3% | [17] 35.2% | [19] 21.4% | [20] 30.6%
active: [2] 4.7% | [18] -9.12%

O=S(=O)(NCCCNc1cc(-c2cn(-c3ccccc3)nc2-c2cccc(O)c2)ccn1)c1ccc(Cl)cc1
inactive: [3] 20.3% | [4] 43.8% | [5] 13.8% | [8] 17.1% | [12] 27.6% | [13] 34.5% | [14] 10% | [15] 33.5% | [16] 17% | [17] 15.3% | [18] 26.4% | [19] 11.6%
active: [1] -5.43% | [2] -32.7% | [6] 1.79% | [7] -19.5% | [9] 3.96% | [10] -27.5% | [11] 5.9% | [20] 4.49%

C=CCOc1ccc(/C(O)=C2\C(=O)C(=O)N(c3nccs3)C2c2ccccc2F)cc1 (stereo not drawn)
inactive: [1] 82.1% | [2] 108% | [3] 89.8% | [4] 102% | [5] 93% | [6] 114% | [7] 94.7% | [8] 76.6% | [9] 90.3% | [10] 107% | [11] 54% | [12] 133% | [13] 103% | [14] 110% | [15] 89.1% | [16] 79.4% | [17] 98.7% | [18] 73.8% | [19] 131% | [20] 98.3%

CC(Cc1nnc(SCC(=O)Nc2ccc(I)cc2)n1N)c1ccccc1 (stereo not drawn)
inactive: [1] 103% | [2] 111% | [3] 260% | [4] 96.6% | [5] 92.7% | [6] 90.2% | [7] 94.3% | [8] 66.8% | [9] 83.7% | [10] 133% | [11] 69.8% | [12] 82.5% | [13] 98.4% | [14] 74.1% | [15] 89.9% | [16] 86.5% | [17] 104% | [18] 99.9% | [19] 54.9% | [20] 93.4%

Cc1ccc(S(=O)(=O)N2CCC(C(=O)Nc3ccc(F)cc3F)CC2)cc1
inactive: [1] 103% | [2] 75.5% | [3] 93.2% | [4] 86.5% | [5] 101% | [6] 93.9% | [7] 64.8% | [8] 86.4% | [9] 82.3% | [10] 122% | [11] 34.2% | [12] 94.6% | [13] 90.7% | [14] 37.6% | [15] 85.3% | [16] 107% | [17] 97.8% | [18] 83.7% | [19] 101% | [20] 79.2%

CCNc1nc(N2CC(=O)Nc3cc(OC)ccc32)c2ccccc2n1
inactive: [3] 24.7% | [4] 19.2% | [9] 20.5% | [10] 45% | [11] 31.6% | [12] 12.8% | [13] 27% | [14] 15.6% | [15] 21.3% | [17] 22.6% | [19] 26.8% | [20] 24.8%
active: [1] 6.11% | [2] 0.723% | [5] 8.29% | [6] 6.21% | [7] -81.6% | [8] 9.13% | [16] 8.34% | [18] -11.4%

CCSc1nnc(NC(=O)Cc2ccc(Cl)cc2)s1
inactive: [1] 98.3% | [2] 114% | [3] 106% | [4] 97.4% | [5] 98.7% | [6] 101% | [7] 107% | [8] 97% | [9] 97.1% | [10] 113% | [11] 73.4% | [12] 103% | [13] 105% | [14] 40% | [15] 113% | [16] 103% | [17] 102% | [18] 100% | [19] 87.9% | [20] 103%

CSc1ccccc1C#C/C=C\C#Cc1ccccc1N1CCCCC1=O
inactive: [1] 112% | [2] 94.9% | [3] 118% | [4] 111% | [5] 93.6% | [6] 77.7% | [7] 101% | [8] 78.5% | [9] 91.8% | [10] 153% | [11] 70.8% | [12] 91.5% | [13] 98.3% | [14] 34.6% | [15] 151% | [16] 97.7% | [17] 95% | [19] 60% | [20] 104%

COc1ccc(OC)c(/C=C2\Oc3cc(OCCN4CCCC4)ccc3C2=O)c1
inactive: [1] 93.7% | [2] 23.8% | [3] 95.7% | [4] 94.3% | [5] 89.5% | [6] 91.5% | [7] 89.2% | [8] 100% | [9] 90.3% | [10] 101% | [11] 106% | [12] 95.2% | [13] 92.8% | [14] 74.1% | [15] 110% | [16] 92.7% | [17] 79.7% | [18] 78.2% | [20] 87.5%

COc1ccc2c(c1)NC(=O)CN2c1nc(NC2CC2)nc2ccccc12
active: [2] 3.45% | [6] 4.75% | [7] -55.3% | [18] -12.8%
inactive: [1] 10.5% | [3] 31.4% | [4] 29.9% | [5] 11.8% | [8] 26.1% | [9] 34.9% | [10] 54.7% | [11] 25.7% | [12] 27.8% | [13] 39.1% | [14] 28.7% | [15] 23.6% | [16] 24.9% | [17] 32.9% | [19] 31.7% | [20] 33.9%

CC(Br)C(O)c1cc2c(cc1Br)OCO2 (stereo not drawn)
inactive: [1] 102% | [2] 114% | [3] 88% | [4] 112% | [5] 102% | [6] 98.6% | [7] 102% | [8] 98.9% | [9] 93.2% | [10] 108% | [11] 115% | [12] 104% | [13] 112% | [14] 88.6% | [15] 114% | [16] 109% | [17] 90.5% | [18] 127% | [19] 101% | [20] 104%

O=C(Nc1ccc(F)c(Cl)c1)c1n[nH]c(=O)c2ccccc12
inactive: [1] 89.6% | [2] 112% | [3] 94.2% | [4] 104% | [5] 90.3% | [6] 112% | [7] 90.9% | [8] 81.4% | [9] 87.4% | [10] 115% | [11] 74.8% | [12] 123% | [13] 98.1% | [14] 106% | [15] 157% | [16] 89.1% | [17] 89.5% | [18] 103% | [19] 105% | [20] 97.2%

— PubChem BioAssay (NCI)
